Assay results reported in the antibiotic and cytotoxicity screens of Wong et al. (2023).
The whole screen tested about 39,000 compounds, of which about 3,300 (8.5%) were called active. Only a selection was taken, and actives are over-represented in it overall.

What follows are compounds tested on HepG2 (assay: cytotoxicity call (relative viability < 0.9)). Conditions: 10 µM.

Structure (SMILES) | cytotoxicity call
C[C@@H]1CN([C@H](C)CO)C(=O)c2cc(NC(=O)C3CCCCC3)ccc2O[C@@H](C)CCCCO[C@@H]1CN(C)Cc1ccc(Cl)c(Cl)c1 | inactive
C[C@H]1CN([C@@H](C)CO)C(=O)c2cc(NS(=O)(=O)c3cn(C)cn3)ccc2O[C@@H]1CN(C)S(=O)(=O)c1ccccc1 | inactive
COc1cccc(NC(=O)N(C)C[C@H]2Oc3ncc(C#Cc4ccncc4)cc3C(=O)N([C@H](C)CO)C[C@@H]2C)c1 | inactive
Cc1ccc(S(=O)(=O)Nc2cccc3c2O[C@@H](CN(C)Cc2ccc(-c4ccccc4)cc2)[C@@H](C)CN([C@@H](C)CO)C3=O)cc1 | inactive
COc1ccc(S(=O)(=O)Nc2ccc3c(c2)CC(=O)N([C@@H](C)CO)C[C@@H](C)[C@@H](CN(C)Cc2ccc(C(=O)O)cc2)O3)cc1 | inactive
C[C@H]1CCCCO[C@H](CN(C)Cc2ccc(C(F)(F)F)cc2)[C@@H](C)CN([C@@H](C)CO)C(=O)c2cc(NS(=O)(=O)c3ccc(F)cc3)ccc2O1 | inactive
CCS(=O)(=O)N1C[C@]2(CCN(CC2)S(=O)(=O)c2cn(cn2)C)c2c(n(c3cc(ccc23)OC)C)[C@H]1CO | inactive
C[C@@H]1CCCCO[C@@H](CN(C)Cc2ccc(C(F)(F)F)cc2)[C@@H](C)CN([C@H](C)CO)C(=O)c2cc(NS(=O)(=O)c3ccc(F)cc3)ccc2O1 | active
Cc1ccc(S(=O)(=O)N2C[C@H](O)COC[C@@H]3O[C@H](CC(=O)N[C@H]4CCN(Cc5ccccc5)C4)CC[C@H]32)cc1 | inactive
C[C@H](O)C#Cc1ccc2c(c1)O[C@@H](CN(C)C(=O)Nc1ccccc1)[C@@H](C)CN([C@@H](C)CO)S2(=O)=O | inactive
C[C@@H]1CN([C@H](C)CO)C(=O)c2cccc(NC(=O)Nc3ccccc3)c2O[C@H]1CN(C)Cc1ccc(C(=O)Nc2ccccc2N)cc1 | inactive
Oc1c(Cl)cc(Cl)c(Cl)c1Cc1c(O)c(Cl)cc(Cl)c1Cl | active
Cc1ccc(S(=O)(=O)N2C[C@H](O)COC[C@@H]3O[C@H](CC(=O)N4CCc5ccccc5C4)CC[C@H]32)cc1 | inactive
C[C@H]1CN([C@@H](C)CO)C(=O)c2cccc(NC(=O)c3nc4ccccc4s3)c2O[C@H]1CN(C)C(=O)Nc1cccc2ccccc12 | inactive
O=C1CN(N=Cc2ccc([N+](=O)[O-])o2)C(=O)N1 | active
COc1ccc(-c2cnc3c(c2)C(=O)N([C@H](C)CO)C[C@@H](C)[C@H](CN(C)C(=O)Cc2ccccn2)O3)cc1 | inactive
C[C@H]1CCCCO[C@@H](CN(C)Cc2ccc(C(F)(F)F)cc2)[C@@H](C)CN([C@@H](C)CO)C(=O)c2cc(NC(=O)C3CCCCC3)ccc2O1 | inactive

Structure (SMILES) | cytotoxicity call
CN1CCN(C(=O)C[C@@H]2CC[C@@H]3[C@H](COC[C@H](O)CN3S(=O)(=O)c3cccc(Cl)c3)O2)CC1 | inactive
COc1ccc(NC(=O)Nc2ccc3c(c2)C(=O)N([C@H](C)CO)C[C@@H](C)[C@H](CN(C)Cc2ccccc2)OCCCC[C@@H](C)O3)cc1 | active
O=C1NCc2ccccc21 | inactive
COCC(=O)N1C[C@H](C)[C@@H](OC)CN(C)C(=O)c2ccc(NC(=O)Nc3ccccc3)cc2OC[C@H]1C | inactive
C[C@@H]1CCCCO[C@@H](CN(C)Cc2ccc(C(F)(F)F)cc2)[C@H](C)CN([C@H](C)CO)C(=O)c2cc(NC(=O)Nc3ccccc3)ccc2O1 | active
COCC(=O)N1C[C@@H](C)[C@H](OC)CN(C)C(=O)c2ccc(NC(=O)Nc3ccccc3)cc2OC[C@H]1C | inactive
C[C@@H]1CCCCO[C@@H](CN(C)C(=O)Nc2ccccc2)[C@@H](C)CN([C@H](C)CO)C(=O)c2cc(NC(=O)Nc3ccc(F)cc3)ccc2O1 | inactive
C[C@@H]1CN([C@@H](C)CO)C(=O)c2cc(NC(=O)C3CCCCC3)ccc2O[C@@H](C)CCCCO[C@H]1CN(C)Cc1ccc(Cl)c(Cl)c1 | active
O=C(Nc1ccc(C(=O)Nc2ccc(C(=O)Nc3ccc(S(=O)(=O)O)c4cc(S(=O)(=O)O)cc(S(=O)(=O)O)c34)cc2)cc1)Nc1ccc(C(=O)Nc2ccc(C(=O)Nc3ccc(S(=O)(=O)O)c4cc(S(=O)(=O)O)cc(S(=O)(=O)O)c34)cc2)cc1 | inactive
C[C@@H]1CCCCO[C@H](CN(C)C(=O)Cc2ccccc2)[C@@H](C)CN([C@H](C)CO)C(=O)c2cc(NS(=O)(=O)c3ccc(Cl)cc3)ccc2O1 | inactive
C[C@@H]1CC=CC[C@H](c2cccc(Cl)c2)NC(=O)[C@@H](Cc2ccccc2)N(C)C(=O)c2ccccc2O1 | inactive
C[C@@H]1CCCCO[C@H](CN(C)S(=O)(=O)c2ccc(Cl)cc2)[C@@H](C)CN([C@@H](C)CO)C(=O)c2cc(NC(=O)Cc3ccccc3)ccc2O1 | inactive
Cc1ccc(S(=O)(=O)N2C[C@@H](O)COC[C@H]3O[C@H](CC(=O)NCCCN(C)C)CC[C@@H]32)cc1 | inactive
CC(=O)N1[C@@H](CO)[C@H](c2ccccc2)C12CN(C(=O)CN1CCOCC1)C2 | inactive
Cc1ccc(S(=O)(=O)N(C)C[C@@H]2OCCCC[C@H](C)Oc3ccc(NC(=O)Nc4ccccc4)cc3C(=O)N([C@@H](C)CO)C[C@H]2C)cc1 | inactive
COc1ccc([Si](C)(C)[C@H]2[C@H](CCO)O[C@@]3(C(=O)N(Cc4ccc(N5C(=O)c6ccccc6Oc6ccccc65)cc4)c4ccccc43)[C@@H]2C)cc1 | active
